A selection: hits, their analogues and other compounds. The true share with any hit is near 2.8%.
KKLEB cytotox: counter-screen for CF NF-kB inhibitors: cytotoxicity; actives 0.36% (n = 360,000); activity change (cytotoxicity), % at 5 µM; KKLEB CF airway cells viability, ATPlite luminescence, overnight; stronger effect = lower value; cells stimulated with P. aeruginosa culture filtrate;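 active = corrected activity change at or below -50% at 5 µM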
CF NFkB block: cystic fibrosis NF-kB activation inhibition; inhibition, % at 5 µM; KKLEB NF-kB-GFP reporter, PAF-induced, GFP fluorescence overnight; actives 0.86% (n = 360,000); AID 588850;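 active = at least 50% inhibition at 5 µM, scaled per plate between neutral and stimulator controls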;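 note: PAF is a Pseudomonas aeruginosa culture filtrate used as stimulus; plate controls were PAF-stimulated DMSO wells for no effect and unstimulated DMSO wells for full effect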
Peg3 prom inh: inhibitors of Peg3 promoter. HeLa PEG-Prom luciferase reporter, luminescence, overnight. inhibition, % at 20 µM. actives 1.7% (n = 360,000). AID 588405;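 active = inhibition of at least 50% at 20 µM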
HIF-2a block: inhibitors of HIF-2a; AID 624352; inhibition, % at 18.8 µM; 786-0 RCC cells HIF-2a reporter, luciferase luminescence, overnight; actives 0.72% (n = 360,000);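 active = inhibition of the luminescence signal of 40% or more relative to plate controls, in a single-dose primary screen at 18.75 µM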
B2AR ag: human beta-2 adrenergic receptor agonism by FAP | Am2.2-beta2AR cells, FAP receptor internalization, flow cytometry | response, % (no concentration beside the values) | actives 0.43% (n = 340,000) | P07550;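 active = response above a set limit, near 3 SD of response in nonfluorescent compounds, cut at about 42% in these data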
MITF TRPM1 inh: inhibitors of MITF-driven TRPM1 promoter in melanoma cells; SK-MEL-5 TRPM1 promoter luciferase, 24 h; inhibition, % at 12.5 µM; actives 0.83% (n = 330,000); AID 488899;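 active = mean inhibition across replicates of 60% or more, whatever share of single replicates reaches that level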
Mdm2 MdmX conf: Mdm2/MdmX (human) interaction inhibition, confirmed. actives 99% (n = 740). AID 504601. inhibition, % at 8 µM. shares compounds with HIF-2a block. SaOS-2 split-luciferase Mdm2/MdmX complementation, luminescence;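 active = mean inhibition of the luminescence signal across two replicates at or above 26 percent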
HIF-2a conf: confirmation of HIF-2a inhibitors; 786-0 RCC cells, HIF-2a luciferase reporter luminescence, overnight; shares compounds with HIF-2a block; AID 651580; inhibition, % at 18.8 µM; actives 56% (n = 1,800);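 active = mean inhibition across four replicates of at least 40 percent at the single tested concentration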
HIF-1a cs: counter-screen for HIF-2a inhibitors: HIF-1a inhibition in MiaPaCa-2 cells; shares compounds with HIF-2a block; MiaPaCa-2 HIF-1a luciferase reporter, desferoxamine, overnight; inhibition, % at 18.8 µM; actives 72% (n = 1,800);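 active = mean inhibition of the reporter signal across four replicates at the single tested dose of 50% or more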
* marks the source's active call; other numbers are inactive results.

`CC(=O)Nc1ccc(NC(=O)c2c([N+](=O)[O-])c(C(C)(C)C)nn2C)cc1` gave KKLEB cytotox 7.9, CF NFkB block 3.7, Peg3 prom inh 2.4, HIF-2a block 60.0*, B2AR ag 0.9, MITF TRPM1 inh 11.2, HIF-2a conf 66.7* and HIF-1a cs 35.9.
`COc1cccc(CN2CCC2(C)C(=O)Nc2cccc(NS(C)(=O)=O)c2)c1OC` (stereo not drawn) gave KKLEB cytotox 6.0, CF NFkB block 17.8, Peg3 prom inh 18.3 and HIF-2a block 5.1.
Cc1ccccc1Oc1cc(-n2ncc(Cl)c(Cl)c2=O)ncn1 was read as KKLEB cytotox -100.5*, CF NFkB block 96.5*, Peg3 prom inh 104.7*, HIF-2a block 98.4*, B2AR ag 25.7, MITF TRPM1 inh 93.8*, HIF-2a conf 99.8* and HIF-1a cs 106.4*.
COc1ccc(OC)c2sc(NC(=O)CCS(=O)(=O)c3ccccc3)nc12 was read as KKLEB cytotox -55.4*, CF NFkB block 49.8, Peg3 prom inh 43.9, HIF-2a block 90.1*, B2AR ag 8.4, HIF-2a conf -31.0 and HIF-1a cs 56.5*.
Cc1cn([C@H]2C[C@H](O)[C@@H](CCC(=O)NCc3ccc(N(C)C)cc3)O2)c(=O)[nH]c1=O was read as KKLEB cytotox -1.8, CF NFkB block 9.0, Peg3 prom inh -0.6 and HIF-2a block 9.0.
For O=C(/C(=C/c1ccc(Cl)cc1)c1nc2ccccc2[nH]1)c1cccs1 the results were KKLEB cytotox -60.7*, CF NFkB block 98.5*, Peg3 prom inh 106.1*, HIF-2a block 93.0*, B2AR ag 61.7*, MITF TRPM1 inh 94.6* and Mdm2 MdmX conf 102.2*.
Screening COc1nn(-c2ccccc2)c(=O)c(Cl)c1Cl returned KKLEB cytotox -66.4*, CF NFkB block 91.1*, Peg3 prom inh 104.8*, HIF-2a block 92.7*, B2AR ag 35.8, MITF TRPM1 inh 84.3*, HIF-2a conf 64.7* and HIF-1a cs 106.1*.
For O=[N+]([O-])c1ccc(Oc2cccc(Br)c2)c2ccncc12 the results were KKLEB cytotox -23.2, CF NFkB block 31.6, Peg3 prom inh 35.6, HIF-2a block 45.4*, B2AR ag 4.6, MITF TRPM1 inh 12.5, HIF-2a conf 29.2 and HIF-1a cs 76.8*.
Cc1noc(/C=C/c2ccccn2)c1[N+](=O)[O-] was read as KKLEB cytotox -10.7, CF NFkB block 5.0, Peg3 prom inh 26.4, HIF-2a block 72.7*, B2AR ag -1.1, MITF TRPM1 inh 53.6, HIF-2a conf 86.5* and HIF-1a cs 106.4*.
For CCOC(=O)c1sc(NC(=O)c2cc3c(s2)CCC(C)C3)nc1C (stereo not drawn) the results were KKLEB cytotox 3.0, CF NFkB block 3.3, Peg3 prom inh 24.2, HIF-2a block 48.2*, B2AR ag 3.8, MITF TRPM1 inh 71.5*, HIF-2a conf 45.1* and HIF-1a cs -2.7.
`COc1ccc(Cc2c(-c3ccc(OC)c(OC)c3)nc3ccc(C)cn23)c(C)c1` gave KKLEB cytotox -18.7, CF NFkB block 10.9, Peg3 prom inh 4.3 and HIF-2a block -8.6.
O=C(NC1CCCC1)C1c2ccccc2OCC(=O)N1Cc1ccc2c(c1)OCO2 (stereo not drawn) was read as HIF-2a block 6.2.
For Cc1ccc(NC(=O)/C=C/c2ccc([N+](=O)[O-])s2)c(C)c1 the results were KKLEB cytotox -29.1, CF NFkB block -13.3, Peg3 prom inh 89.2*, HIF-2a block 78.7*, B2AR ag -13.6, MITF TRPM1 inh 109.2*, HIF-2a conf -23.4 and HIF-1a cs 99.7*.
`Cc1ccc2nc(-c3cccc(NC(=O)c4ccc5c(c4)OCCO5)c3)oc2c1` gave KKLEB cytotox 17.2, CF NFkB block -38.1, Peg3 prom inh -153.9, HIF-2a block -161.5, B2AR ag 21.2 and MITF TRPM1 inh -18.4.
COC(=O)C(=Cc1ccc(OCc2ccc([N+](=O)[O-])cc2)c(OC)c1)C(=O)OC was read as KKLEB cytotox -19.9, CF NFkB block 42.2, Peg3 prom inh -52.0, HIF-2a block 81.5*, B2AR ag 3.2, MITF TRPM1 inh 29.7, HIF-2a conf 82.5* and HIF-1a cs 101.1*.
Screening CC(=O)c1cccc(S(=O)(=O)N2CCn3cccc3C2C)c1 (stereo not drawn) returned KKLEB cytotox -6.7, CF NFkB block 16.1, Peg3 prom inh -9.6, HIF-2a block -2.4, B2AR ag 4.6 and MITF TRPM1 inh 6.4.
CN(C)CC(CCC(CN(C)C)C(O)(c1ccccc1)c1ccccc1)C(O)(c1ccccc1)c1ccccc1 (stereo not drawn) was read as Mdm2 MdmX conf 103.5*.
Screening O=C(Nc1cccc(S(=O)(=O)N2CCCCC2)c1)c1ccccc1NS(=O)(=O)c1ccc(F)cc1 returned KKLEB cytotox -18.6, CF NFkB block 43.5, Peg3 prom inh 36.5, HIF-2a block 4.4, B2AR ag 20.6 and MITF TRPM1 inh 17.8.
`COc1ccc(C[C@H]2CN3C(=NC[C@@H]3C(C)C)N2CCNC(=O)CCC2CCCCC2)cc1` gave KKLEB cytotox -10.8, CF NFkB block 9.5, Peg3 prom inh 49.6, HIF-2a block -19.1, B2AR ag 1.7 and MITF TRPM1 inh -20.9.
`O=c1c(O)c(-c2ccc(O)cc2)oc2cc(O)cc(O)c12` gave KKLEB cytotox 7.0, CF NFkB block 34.0, Peg3 prom inh -208.6, HIF-2a block -120.9, B2AR ag 7.1 and MITF TRPM1 inh -68.0.
`CN(C)CCCNc1c2ccccc2nc2ccccc12` gave KKLEB cytotox -6.1, CF NFkB block -25.1, Peg3 prom inh 102.0*, HIF-2a block 32.9, B2AR ag 36.2, MITF TRPM1 inh inconclusive and Mdm2 MdmX conf 102.0*.
CCOC(=O)CCS(=O)(=O)c1nc(-c2ccccc2)cc(C(F)(F)F)n1 was read as KKLEB cytotox -77.4*, CF NFkB block 85.6*, Peg3 prom inh 113.5*, HIF-2a block 94.5*, B2AR ag 60.3*, MITF TRPM1 inh 85.1* and Mdm2 MdmX conf 103.0*.

High-throughput results (PubChem)
